Values joined by “and” are separate entries in the source; they are usually repeats but may differ in a detail not shown here. Equal values may be shown once. Hit rate of the full screen: of about 390,000 compounds, about 4,000 (1%) were called active. Not shown: some 7% with an inconclusive outcome. Calls follow the shape of the dose curve; as a rule, active = well fitted inhibition curve with a large enough effect; inconclusive = small, poorly fitted or top-dose-only effect, or another doubt; inactive = no such curve, though single readings can be large or run the other way. The entries come from a sample that favours actives as a whole. Some compounds were tested as several samples or in several runs, with calls that do not always agree.
The molecules below were run against DNA polymerase iota (Homo sapiens) (UniProt Q9UNA4) (assay: qHTS for Inhibitors of Polymerase Iota). Settings: Pol iota fluorescent replication assay, 10 min; series mostly up to 115 µM.
How it was run: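 Fluorescent replication assay read twice, at 0 min and 10 min after adding 50 nM (final) substrate. Enzyme (10 nM) and compounds were first incubated 15 min at room temperature; enzyme-free buffer wells were negative controls.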
Potency is read from the fitted curve at half-maximal effect.

Sequence of DNA polymerase iota (Homo sapiens) (Q9UNA4 whole entry, looked up): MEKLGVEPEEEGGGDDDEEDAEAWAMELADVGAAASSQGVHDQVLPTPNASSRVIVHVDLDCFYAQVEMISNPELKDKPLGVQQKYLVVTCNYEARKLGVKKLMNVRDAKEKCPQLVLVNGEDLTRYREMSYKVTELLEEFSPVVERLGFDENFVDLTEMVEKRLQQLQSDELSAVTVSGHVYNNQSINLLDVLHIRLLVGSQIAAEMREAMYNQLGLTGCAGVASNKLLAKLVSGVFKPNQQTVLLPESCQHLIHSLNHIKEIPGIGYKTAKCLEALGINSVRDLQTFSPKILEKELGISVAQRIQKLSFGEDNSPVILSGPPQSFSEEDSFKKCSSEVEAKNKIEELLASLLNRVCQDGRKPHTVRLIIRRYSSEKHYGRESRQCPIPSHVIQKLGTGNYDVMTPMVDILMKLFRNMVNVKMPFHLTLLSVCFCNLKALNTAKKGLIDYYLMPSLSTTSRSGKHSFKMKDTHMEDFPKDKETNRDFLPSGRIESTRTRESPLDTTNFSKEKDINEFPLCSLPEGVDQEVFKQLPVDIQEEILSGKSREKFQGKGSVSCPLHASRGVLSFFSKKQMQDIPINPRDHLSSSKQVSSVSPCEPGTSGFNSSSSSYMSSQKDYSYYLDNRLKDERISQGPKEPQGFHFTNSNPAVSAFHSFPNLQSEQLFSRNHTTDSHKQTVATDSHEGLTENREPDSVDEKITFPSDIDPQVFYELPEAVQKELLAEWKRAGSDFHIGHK

Potency, active:
CN=C1SC(C(=O)O)CC(=O)N1C (stereo unspecified) 89.1 µM
COC(=O)c1ccc(NC(=O)c2cnn(-c3ccc(Cl)cc3)c2C2CCN(C(=O)OC(C)(C)C)CC2)cc1 89.1 µM
CC(C)c1ccc2c(c1)c(SC(C)(C)C)c(CC(C)(C)C(=O)O)n2Cc1ccc(Cl)cc1 28.2 µM
COc1cc(/C=C2/SC(=S)N(Cc3ccccc3)C2=O)cc(OC)c1O 44.7 µM
O=C(NCC(=O)N1CCN(c2ccccc2O)CC1)c1ccc2ccccc2c1 89.1 µM
CCOc1c(Br)cc(/C=C2\C(=O)N(CCC#N)N=C2C)cc1OC 0.794 µM
COc1ccc(/C=C/C(=O)c2cc(Br)ccc(=O)c2O)cc1 2.51 µM
O=C(CN1CCN(S(=O)(=O)c2cc(Cl)ccc2Cl)CC1)c1ccc(O)c(O)c1 10 µM
CN(C(=O)COC(=O)c1cc(-c2ccco2)nc2ccccc12)C1CCS(=O)(=O)C1 (stereo unspecified) 3.55 µM
CCc1cc(=O)oc2c(C)c(OCC(=O)NCCN3CCOCC3)ccc12 79.4 µM
CCCOc1ccc(Cn2c(O)cc(=O)[nH]c2=O)cc1 22.4 µM

Potency, inactive:
CC(=O)N1CCCc2cc(S(=O)(=O)N3CCC(C(=O)NC4CCCCC4)CC3)ccc21
O=C(O)C1CCN(C(=O)OCc2ccccc2)CC1
O=C(c1cc(-c2ccc(Cl)s2)nc2ccccc12)N1CCOCC1
OCCN1CCOCCOCCN(CCO)CCN(CCO)CC1
Cn1c(=O)nc2n(-c3ccc(Br)cc3)c3cccc(Cl)c3cc-2c1=O
COc1cccc(CNC(=O)c2n[nH]c3ccccc23)c1
Cn1c(=O)sc2cc(NS(=O)(=O)c3ccc(C(C)(C)C)cc3)ccc21
S=c1[nH]c(=S)c2n[nH]nc2[nH]1
CCOC(=O)c1scc(-c2ccccc2)c1S(=O)(=O)Nc1ccccc1F
CCOC(=O)c1c(C)[nH]c(C)c1S(=O)(=O)N1CCC(C(=O)Nc2ccc(C)c(Cl)c2)CC1
CC(C)CCNC(=O)c1ccc2c(Cl)c3c(nc2c1)CCC3
O=C1C[C@H]2C=CCc3cccc(c32)CN1Cc1ccccc1
CN(CCOc1ccccc1)C(=O)c1cc(COc2c(F)cccc2F)on1
CC1CCN(c2nc3ccc(C(=O)N4CCN(c5ccccc5)CC4)cc3s2)CC1
Cc1ccc(S(=O)(=O)CCC(=O)OCC(=O)N(C)C2CCS(=O)(=O)C2)cc1 (stereo unspecified)
CN(C)C(CNC(=O)c1cccc(C#N)c1)c1ccco1 (stereo unspecified)
COc1cccc(C(=O)NC(=O)Nc2ccc(-c3cc(C(F)(F)F)nn3-c3ccccc3)cc2)c1
Cn1c(=O)oc2cc(S(=O)(=O)CCC(=O)NCCc3ccc(Cl)cc3)ccc21
CCc1ccc(NC(=O)c2sc3nc4c(cc3c2N)CN(CC)CC4)cc1
O=C(COC(=O)c1cccnc1Cl)NC(=O)NC1CCCCC1
COc1ccccc1-c1cc2nc(C)c(CCC(=O)NC3CCCCC3)c(C)n2n1
CCOc1cc(C(=O)NCCc2csc3nc(-c4ccc(C)cc4)nn23)cc(OCC)c1OCC
c1ccc(Cn2nnc3c(N4CCCCC4)ncnc32)cc1
Cc1ccccc1Nc1nn2c(=O)c3ccc(C(=O)NCCc4ccc(Cl)cc4)cc3nc2s1
CCCOC(=O)c1c(NC(=O)c2cc3nc(-c4ccc(OC)cc4)cc(C(F)(F)F)n3n2)sc2c1CCCC2
O=C(CSc1nc(=O)n2ccccc2n1)Nc1ccc2c(c1)OCCO2
O=[N+]([O-])c1ccc(N(CCO)Cc2ccccc2)c([N+](=O)[O-])c1
Cc1cc(C)c(-c2csc(NC(=O)CCCc3nc4ccccc4c(=O)[nH]3)n2)c(C)c1
O=C(c1cnn2c1NC(=C1CC1)C=C2C(F)F)N1CCc2ccccc2C1
Cn1c(=O)cc(OCC(=O)N2CCN(c3ccccc3)CC2)c2ccccc21
Cc1ccc(-c2ccnc3[nH]n(-c4ccccc4)c(=O)c23)cc1
COc1cc(OC)c(/C=C/c2ccnc3ccccc23)c(OC)c1
COc1ccc(NC(=O)c2sc(N3CCOCC3)nc2-c2ccccc2)c(OC)c1
CCC(=O)N1CCc2cc(Br)cc(S(=O)(=O)CCC(=O)NCCc3ccc(OC)c(OC)c3)c21
O=C1c2ccccc2-c2ncnc3c(N4CCOCC4)cc(N4CCOCC4)c1c23
NS(=O)(=O)c1ccc(NS(=O)(=O)/C=C/c2ccccc2)cc1
O=C(O)CSCC(=O)Nc1ccc(C(F)(F)F)cc1
Cc1ccc(CN2C(=O)SC(Nc3ccccc3)C2=O)cc1 (stereo unspecified)
OC[C@@H]1O[C@H](n2cnc3c(SCc4ccccc4)ncnc32)[C@H](O)[C@H]1O
COc1ccc(CNC(=O)Cc2coc3ccc(C(C)C)cc23)cc1
O=C(NCCc1ccc(Cl)cc1)c1ccc2c(c1)N(Cc1ccc(F)cc1)C(=O)CS2
Cc1ccc(Cl)cc1NC(=O)Cc1ccc(-n2c(C)nc3cccnc32)cc1
CCN(CC)S(=O)(=O)c1ccc2c(c1)N(CC(=O)NCc1ccccc1)C(=O)CS2
CCCNC(=O)C(CC)n1nc(CC)n2c(cc3oc(C)cc32)c1=O (stereo unspecified)
CN(C)c1ccc(C=Nc2ccc(/C=C/c3ccnc4ccccc34)cc2)cc1
O=C(CCSCc1ccccc1F)N1CCN(c2ccc(Cl)cc2)CC1
O=S(=O)(c1ccc2nc(N3CCN(c4cccc(Cl)c4)CC3)ccc2c1)N1CCCCC1
CCN(CC)C(=O)CSc1nc2ccsc2c(=O)n1Cc1ccccc1Cl
CCc1ccc(-c2cc(C(=O)NN3CCN(C)CC3)c3ccccc3n2)cc1
CCOC(=O)CNC(=O)c1cc2c(=O)n3cccc(C)c3nc2s1
CCOC(=O)c1ccc(NC(=O)CCS(=O)(=O)c2ccc(C)cc2)cc1
CC(C)(C)OC(=O)N1CCC(c2c(C(=O)NCCc3ccsc3)cnn2-c2ccc(F)cc2F)CC1
CCOc1ccccc1NC(=O)Cn1c2ncccc2c(=O)n1-c1ccc(C)c(C)c1
COc1ccc(C)cc1NC(=O)CCc1c(C)nn(-c2ccc(N3CCOCC3)nn2)c1C

Potency, inactive and 10 µM (active):
CC(C)(C)n1ncc2c(=O)n(Cc3ccc(Cl)cc3)cnc21

— PubChem BioAssay AID588590 (National Center for Advancing Translational Sciences (NCATS), 2011)
